Measured values from PubChem BioAssay (Tox21).
Results filed as inconclusive are left out. Calls of active or inactive are those of the source. Unless noted, the call rests on the fitted dose curve; in most records, active means well fitted curve in the direction sought with a large enough effect in the repeat runs; inconclusive means weak or mixed curves; inactive means flat fitted curve, though single readings scatter.

Legend:
[1] = qHTS assay to test for compound auto fluorescence at 535 nm (green) in HEK293 cells (AID 720680)
[2] = qHTS assay to test for compound auto fluorescence at 460 nm (blue) in HEK293 cell free culture (AID 720681)
In short: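 Test compounds were pinned into cell-free culture medium (DMEM with 10% FBS) and fluorescence was read directly at Ex/Em 405/460 nm. Signals were expressed as fluorescence equivalents of triamterene, with DMSO vehicle as control.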

[3] = qHTS assay to test for compound auto fluorescence at 535 nm (green) in HEK293 cell free culture (AID 720682)
In short: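 Using fluorescein as calibrant, autofluorescence was quantified at 485/535 nm in cell-free DMEM containing 10% FBS after pintool addition of compound or vehicle.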

[4] = qHTS assay to test for compound auto fluorescence at 590 nm (red) in HEK293 cell free culture (AID 720683)
In short: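 Tox21 10K library compounds were pinned into cell-free DMEM with 10% FBS and fluorescence was read at excitation 540 nm. Activity is expressed as Rose Bengal sodium equivalency.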

[5] = qHTS assay to test for compound auto fluorescence at 590 nm (red) in HepG2 cell free culture (AID 720684)
In short: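 Measured in medium alone (MEM containing 10% FBS) following pintool addition of compound; emission at 590 nm with 540 nm excitation, referenced to Rose Bengal sodium.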

[6] = qHTS assay to test for compound auto fluorescence at 460 nm (blue) in HepG2 cell free culture (AID 720685)
In short: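 Compound (23 nL) or DMSO pinned into cell-free MEM with 10% FBS; blue fluorescence read at 405/460 nm excitation/emission, expressed as auto-fluorescence equivalency to triamterene.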

[7] = qHTS assay to test for compound auto fluorescence at 535 nm (green) in HepG2 cell free culture (AID 720686)
[8] = qHTS assay to test for compound auto fluorescence at 460 nm (blue) in HepG2 cells (AID 720687)
In short: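 Cells (2,000/well in MEM with 10% FBS) attached overnight at 37 C, then were exposed to compound or DMSO for 1 hr at 37 C, 5% CO2. Fluorescence read at Ex/Em 405/460 nm, expressed as triamterene-equivalent signal.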

[9] = molecular target: Glucocorticoid receptor (Homo sapiens) (UniProt P04150); assay: qHTS assay to identify small molecule agonists of the glucocorticoid receptor (GR) signaling pathway (AID 720691; active means well fitted activation curve with a large enough effect in the signal ratio in the repeat runs, not every such curve was filed as active; the % refers to the signal ratio)
In short: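 Reporter read-out: fluorescence intensity following 2 h room-temperature LiveBLAzer B/G FRET substrate loading. Prior step: GR-bla HeLa cells held 4 h, then treated 18 h at 37 C.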

[10] = molecular target: Glucocorticoid receptor (Homo sapiens) (UniProt P04150); assay: qHTS assay to identify small molecule antagonists of the glucocorticoid receptor (GR) signaling pathway (AID 720692; active means well fitted inhibition curve with a large enough effect in the signal ratio in the repeat runs, not every such curve was filed as active; the % refers to the signal ratio)
In short: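 Dexamethasone (5 nM final) stimulated a stably integrated GRE-beta-lactamase reporter in HeLa cells during 18 h co-incubation with compounds; signal was quantified as fluorescence intensity of B/G FRET substrate after 2 h.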

Measured: Potency

Glucocorticoid receptor (Homo sapiens), sequence (P04150 whole entry, looked up): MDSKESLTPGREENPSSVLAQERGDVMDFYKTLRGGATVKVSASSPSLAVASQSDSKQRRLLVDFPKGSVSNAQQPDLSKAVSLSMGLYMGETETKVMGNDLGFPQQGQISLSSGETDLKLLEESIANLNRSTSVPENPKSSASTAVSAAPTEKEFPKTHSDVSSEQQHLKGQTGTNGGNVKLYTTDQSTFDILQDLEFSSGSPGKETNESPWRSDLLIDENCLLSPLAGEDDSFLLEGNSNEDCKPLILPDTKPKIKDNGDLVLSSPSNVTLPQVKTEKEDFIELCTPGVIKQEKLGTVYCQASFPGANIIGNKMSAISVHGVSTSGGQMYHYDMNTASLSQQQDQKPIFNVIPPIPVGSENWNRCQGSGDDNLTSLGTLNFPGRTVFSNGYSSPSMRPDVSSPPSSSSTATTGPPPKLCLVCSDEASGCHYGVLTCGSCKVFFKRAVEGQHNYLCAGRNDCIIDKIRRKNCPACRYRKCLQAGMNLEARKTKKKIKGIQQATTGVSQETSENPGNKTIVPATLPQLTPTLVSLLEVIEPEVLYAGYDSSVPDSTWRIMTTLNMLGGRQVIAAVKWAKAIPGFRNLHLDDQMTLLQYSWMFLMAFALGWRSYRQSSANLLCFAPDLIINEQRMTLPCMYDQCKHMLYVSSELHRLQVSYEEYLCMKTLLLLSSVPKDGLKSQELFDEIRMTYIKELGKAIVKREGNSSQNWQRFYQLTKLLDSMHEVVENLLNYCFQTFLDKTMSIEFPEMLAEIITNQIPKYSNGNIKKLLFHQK

OC1CCCCC1
inactive: all assays above

CC(C)(C)NC[C@H](O)COc1nsnc1N1CCOCC1
inactive: all assays above

O=C(O)C1=NN(c2ccc(S(=O)(=O)O)cc2)C(=O)C1
inactive: all assays above

CC(C)=CCC/C(C)=C/C=O
inactive: all assays above

CC(=O)CC(=O)N(C)C
inactive: all assays above

CCCCC(=O)O
inactive: all assays above

C=C(CC(=O)O)C(=O)O
inactive: all assays above

Brc1ccc(Oc2ccc(Br)cc2)cc1
inactive: all assays above

CC(=O)OCc1ccc2c(c1)OCO2
inactive: all assays above

Nc1cccc(N)n1
not listed: [8] | [10]
inactive: all other assays above

Cc1ccc(C(C)C)cc1
inactive: all assays above

CC(=O)OC[C@H]1O[C@@](COC(C)=O)(O[C@H]2O[C@H](COC(C)=O)[C@@H](OC(C)=O)[C@H](OC(C)=O)[C@H]2OC(C)=O)[C@@H](OC(C)=O)[C@@H]1OC(C)=O
inactive: all assays above

CC(=O)C(C)C
inactive: all assays above

CC(=O)Nc1ccc(CC(=O)O)cc1
inactive: all assays above

C=CC(C)(C)C
inactive: all assays above

O=C(c1ccccc1)c1ccc(O)c(O)c1O
inactive: all assays above

CCCCCCCCC(=O)O
inactive: all assays above

C1CCCNCC1
inactive: all assays above

C=CC(=O)NCOCCCC
inactive: all assays above

O=Cc1ccc(CO)o1
inactive: all assays above

CS(=O)(=O)c1ccc(Cl)cc1
inactive: all assays above

COc1c(Cl)ccc(Cl)c1C(=O)O
not listed: [5] | [9] | [10]
inactive: all other assays above

O=C(NCC1CCCCN1)c1cc(OCC(F)(F)F)ccc1OCC(F)(F)F (configuration not stated)
not listed: [5] | [9] | [10]
inactive: all other assays above

CCOC(=O)CC(=O)OCC
not listed: [5]
inactive: all other assays above

O=[N+]([O-])c1ccccc1C(F)(F)F
not listed: [5] | [9] | [10]
inactive: all other assays above

CCCCCCC(=O)O
not listed: [5]
inactive: all other assays above
